Laboratory results as given in PubChem BioAssay (Tox21).
“And” between values parts separate entries of the source, which are not always exact repeats. Equal values may be shown once. A number with no mark means an inactive call. The source made the active and inactive calls. Calls come from the whole dose curve.

Target: Gonadotropin-releasing hormone receptor (Homo sapiens) (UniProt P30968)
Assay: Human gonadotropin-releasing hormone receptor (GnRHR) small molecule agonists, calcium flux assay in GnRHR-HEK293 cells (AID 1920063); note: nearly all actives have a fitted effect of over 35% in size
Settings: calcium flux fluorescence, agonist mode; series mostly up to 57.6 µM; activity change: at the top concentration
From the text: National Center for Advancing Translational Sciences [NCATS]
Division of Preclinical Innovation [DPI]
U.S. Environmental Protection Agency [EPA]
National Institutes of Environmental Health Sciences [NIEHS]
National Toxicology Program [NTP]
U.S. Food and Drug Administration [FDA]
Gonadotropin-releasing hormone receptor (GnRHR) is a G-protein-coupled receptor (GPCR) and acts (through phospholipase C) to increase intracellular inositol trisphosphate and then release intracellular calcium stores. Cell-based GnRHR-Hek293 calcium influx assay is using HEK293 cells that have been genetically engineered to express the human GnRHR, which activity can be measured by calcium signaling. A compound/drug can activate (agonist) GnRHR that can be monitored by levels of intracellular calcium.
GnRHR-HEK293 cells developed by Codex Corp contain human GnRHR reporter gene, which was stably integrated into HEK 293 cells. The compound activation can be detected by fluorescence intensity via calcium flux assay. This cell line has been used to screen the Tox21 10K compound library to identify GnRHR agonists.
GnRHR-Hek293 cells were dispensed at 1500cells/4uL/well in 1536-well black wall/clear bottom plates using a multidrop dispenser. After the assay plates were incubated at a 37 C/5% CO2 incubator for 18 hours, 4 uL of Calcium Dye Solution was added to each well. The plates were incubated at 37 C for 1 hour. For agonist mode, 23 nL of compounds dissolved in DMSO, positive controls or DMSO only was transferred to the assay plate by a pin tool station. The fluorescence intensity in the plates was measured using FDSS 7000EX kinetic plate reader with a filter set of Ex/Em=480/540 for 3 min at 1 sec intervals. Each test compound was measured at 15 concentrations and in triplicates.
% is set by controls: 0 for no effect and ±100 for the full control effect; potency is the fitted concentration of half-maximal effect.

Gonadotropin-releasing hormone receptor (Homo sapiens), sequence (P30968 whole entry, looked up): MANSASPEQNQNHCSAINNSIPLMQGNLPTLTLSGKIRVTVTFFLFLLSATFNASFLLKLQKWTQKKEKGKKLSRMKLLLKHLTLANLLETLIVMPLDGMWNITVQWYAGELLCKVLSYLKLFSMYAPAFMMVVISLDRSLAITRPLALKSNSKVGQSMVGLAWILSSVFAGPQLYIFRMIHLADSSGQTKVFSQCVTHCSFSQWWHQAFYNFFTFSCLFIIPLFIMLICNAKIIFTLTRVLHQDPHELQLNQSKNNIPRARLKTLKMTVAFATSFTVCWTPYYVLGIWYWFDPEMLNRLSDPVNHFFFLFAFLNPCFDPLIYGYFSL

SMILES	Potency	activity change
OC(O)C(Cl)(Cl)Cl	inactive	–
Brc1c(Br)c(Br)c(Br)c(Br)c1Br	–	0.959% [at 5.22 µM, hits give high values]
Nc1c(Br)cc([N+](=O)[O-])cc1[N+](=O)[O-]	–	-1.79%
O=C(Cl)OCc1ccccc1	–	0.771%
CC(C)(C)OOC(C)(C)CCC(C)(C)OOC(C)(C)C	–	1.53%
Cc1cc(Cl)ccc1OCCCC(=O)O	inactive	–
CCC(=O)C(CC(C)N(C)C)(c1ccccc1)c1ccccc1 (stereo not given)	inactive	–
CCCCCCC1CCOC1=O (stereo not given)	–	-0.751%
OCCN(CCO)CCO	inactive	–
CN(C)N	–	0.637%
O=[N+]([O-])c1ccc(Cl)c(Cl)c1	inactive	–
COC(=O)c1ccc(CBr)cc1	–	-1.14%
N#CCCO	–	-0.104%
CCCCCCCCOC(=O)c1ccc(C(=O)OCCCCCCCC)c(C(=O)OCCCCCCCC)c1	–	1%
Cc1ccc(-c2nc3ccc(C)cn3c2CC(=O)N(C)C)cc1	–	0.307% [at 26.4 µM, hits give high values]
CCCC(=O)Cl	–	-0.795%
Nc1c(Cl)c(Cl)nc(C(=O)O)c1Cl	inactive	–
CCCCn1cc[n+](C)c1C	inactive	–
CCCSC(=O)Cl	–	-0.48%
O=[N+]([O-])c1ccc(Cl)c([N+](=O)[O-])c1	inactive	–

SMILES	Potency	activity change
O=C([O-])c1ccccn1.O=C([O-])c1ccccn1.O=C([O-])c1ccccn1.[Cr+3]	–	-0.239%
CCOP(=O)(CN(CCO)CCO)OCC	–	2.05%
C/C(=N\NC(=O)Nc1cc(F)cc(F)c1)c1ncccc1C(=O)O	inactive	–
C=COCCCl	–	-0.0616%
O=C(O)C(Cl)(Cl)Br	–	0.809%
CC(C)(C1CCC(O)CC1)C1CCC(O)CC1 (stereo not given)	–	2.94%
O=C(NCc1cccnc1)Nc1ccc([N+](=O)[O-])cc1	–	-1.07%
O=[N+]([O-])c1ccc(Cl)cc1	inactive	–
CC(C)CCON=O	–	-0.819%
CC(C)N(C(=O)CCl)c1ccccc1	inactive	–
CC(=O)[O][Hg][c]1ccccc1	34.4 µM (active) and 24.5 µM (active)	–
Cc1cnc[nH]1	–	4.3%
O=C(Cl)C(Cl)Cl	–	1.63%
CN(C)c1ccc(C(=O)c2ccc(N(C)C)cc2)cc1	inactive	–
CSc1nc(NC(C)C)nc(NC(C)C)n1	inactive	–
C=CCN1CC[C@]23CCCC[C@H]2[C@H]1Cc1ccc(O)cc13	–	0.491% [at 26.4 µM, hits give high values]
O=C(CCl)CCl	inactive	–
Cl/C=C/Cl	inactive	–
Nc1ccc(N)cc1	inactive	–
Nn1cnnc1	inactive	–
